# Reference: PubChem BioAssay (NCI)
# This is part of a sample that, as a whole, favours compounds with a hit. Of some 83,000 tested, about 20% had one in any assay.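 Values shown are percent growth following 48 h exposure of cells in 96-well plates to a single concentration of compound; below 10 was considered active.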 A number with no mark means an inactive call. Calls of active or inactive are those of the source.
# System: HL-60(TB) leukemia
# Test: NCI-60 one-dose screen, 48 h (100 = growth as untreated, 0 = no growth, -100 = all killed)
# Conditions: 10 µM unless noted
row,Compound,growth
1,CN1CCN(c2ccc(OC(F)(F)F)c(Nc3ncc4c(n3)-c3c(c(C(N)=O)nn3CCO)CC4)c2)CC1,-20.5% (active)
2,Cn1ccnc1C(=O)/C=C/c1ccc(C(=O)Nc2nc3ccccc3[nH]2)cc1,26.7%
3,C=CC(=O)NCCOc1cccc(Nc2cc(NCCCNC(=O)C3CCC3)c(Br)cn2)c1,-55% (active)
4,C=C1C(=O)O[C@H]2[C@H]1CC/C(COC(=O)c1cccc3ccccc13)=C\CC[C@@]1(C)O[C@@H]21,-47.2% (active)
5,COC(=O)c1nc(-c2ccccc2)oc1S(=O)(=O)N1CCC(C(N)=O)CC1,-33.2% (active)
6,Cc1nc(Nc2cccnc2)sc1C(=O)/C=C/c1ccc(F)cc1,12.6%
7,COc1cc2cc(c1Cl)N(C)C(=O)C[C@H](OC(=O)[C@H](C)N(C)C(C)=O)[C@]1(C)O[C@H]1[C@H](C)[C@@H]1C[C@@](O)(NC(=O)O1)[C@H](OC)C=C/C=C(\C)C2,-25.6% (active)
8,CS(=O)(=O)OC1CC(n2ccc(=O)[nH]c2=O)OC1COC(c1ccccc1)(c1ccccc1)c1ccccc1 (stereo not given),97.6%
9,Clc1ccc(/C=C2\CCCC3C2=Nc2ccccc2NC3c2ccc(Cl)cc2)cc1 (stereo not given),73.9%
10,CC(C)N1C(=O)/C(=c2\sc3n(c2=O)C2C(NN=3)N(C)C(=O)N2C)c2ccccc21 (stereo not given),25.8%
11,c1cc2ccc3cc2cc1CNCCN1CCNCc2ccc4ccc(cc4c2)CNCCN(CCNC3)CCNCc2ccc3ccc(cc3c2)CNCC1,-38.7% (active)
12,CCOc1ccccc1CN1CCc2nc3cc(C(C)(C)C)[nH]n3c(=O)c2C1,99.4%
13,COC(=O)CC(=O)C(=O)OC,100%
14,COc1ccc(OC)c2ncccc12,98.9%
15,COC(=O)c1c2c(c[n+]([O-])c1C)C(=O)C=C(NCc1ccccc1)C2=O,-49.4% (active)
16,CCC(C)C1NC(=O)C(CCCCN)NC(=O)C(CCCCN)NC(=O)C(CC(C)C)NC(=O)C(CCCCN)NC(=O)C(C(C)CC)NC(=O)C(C(C)C)NC(=O)C(C(C)CC)NC(=O)C(CCCCN)NC(=O)C(CCCCN)NC(=O)C(C)NC(=O)C(CCCCN)NC(=O)C(CC(C)C)NC1=O (stereo not given),-35.2% (active)
17,CCCCc1ccc(Nc2nnc(SCC(=O)NC(=O)NCC)s2)cc1,95.2%
18,CS(=O)(=O)Nc1cncc(-c2ccc3ncnc(Nc4ccc(F)c(Cl)c4)c3c2)c1,6.11% (active)
19,O=C(/C=C/CN1CCOCC1)Nc1cc2c(Nc3cccc(Cl)c3F)ncnc2cc1OCCOC(F)F,89.5%
20,COc1cc2c(cc1OC)-c1ccc3cc4c(cc3c1N(CCN(C)C)C2)OCO4,-33.9% (active)

row,Compound,growth
1,COc1ccc(-c2nc(-c3ccccc3)c(-c3ccccc3)[nH]2)cc1OC1CCCC1,83.1%
2,COc1ccc(CSc2nnc(SCC(=O)Nc3ccc(Cl)cc3)s2)cc1,56.9%
3,O=C(Nc1cc(Cl)ccc1O)c1cccc(Nc2ccnc(C(F)(F)F)c2)c1,-18% (active)
4,Cc1ccc(S(=O)(=O)NC(CCC(=O)Nc2ccc(Cl)cc2)C(=O)Nc2ccc(Cl)cc2)cc1 (stereo not given),24.1%
5,COc1ccc2[nH]c(=O)c(CN3CCN(c4nccc(-c5ccc(Cl)cc5)n4)CC3)cc2c1,90.1%
6,CC1=C(C(=O)Nc2ccccc2)C(c2ccc3c(c2)OCO3)NC(=S)N1 (stereo not given),104%
7,CC1(C)C2CCC(O)(C(=O)O)C1C2 (stereo not given),107%
8,COc1cccc(C(=O)NCCNc2cc(-c3cn(-c4ccccc4)nc3-c3cccc(OC)c3)ccn2)c1,41.5%
9,O=C1C(=O)c2ccccc2C(O)=C1CCCc1ccc(C2CCCCC2)cc1,30.6%
10,CC1SC(c2cccc(Oc3ccccc3)c2)N(CCc2cccs2)C1=O (stereo not given),-21.9% (active)
11,CSc1ccc2c(c1)N(CCC1CCCCN1C)c1ccccc1S2 (stereo not given),86.1%
12,Cc1cccc(C[C@H](NC(=O)Nc2ccc(Cl)cc2F)C(=O)N[C@@H]2C(=O)N3C[C@H](O)C[C@H]3C(=O)N3CCCC[C@H]3C(=O)N[C@@H](C)C(=O)N3C[C@H](C)C[C@H]3C(=O)O[C@H]2C)c1,6.77% (active)
13,COc1cc2c(cc1OCCCCCCN1CCN(c3ncnc4ccccc34)CC1)N=CC1CCCN1C2=O (stereo not given),-43.3% (active)
14,NC(N)=NC(N)=Nc1cc2ccccc2c2ccccc12,28.8%
15,COc1ccccc1[C@H]1c2[nH]c3ccccc3c2C[C@H]2C(=O)N(CCCCCCC(=O)NO)CC(=O)N12,1.91% (active)
16,O=C(CSc1nnnn1-c1ccccc1)Nc1ccc(Oc2ccccc2)cc1,110%
17,CCCCCCCC/C=C\CCCCCCCCOc1cccc(CC(=O)NCC[N+]2(C)CCOCC2)c1,67.6%
18,CC(=O)OC[C@]12CC[C@@H](C(=O)CBr)[C@@H]1[C@H]1CC[C@@H]3[C@@]4(C)CC[C@H](OC(C)=O)C(C)(C)[C@@H]4CC[C@@]3(C)[C@]1(C)CC2,63.8%
19,CN(C)c1ccc2cc3c(cc2c1)Oc1ccccc1N3.[Cl][Zn][Cl],-10.4% (active)
20,CCN1CCN(c2ccc(Nc3ncc4ccc5ncn(C(C)C)c5c4n3)nc2)CC1,-36.3% (active)
